Test [1] in a line: qHTS assay to identify small molecule antagonists of the glucocorticoid receptor (GR) signaling pathway - cell viability counter screen (AID 720693). Also: nearly all actives have a fitted effect of over 55% in size. Also: potency is read from the fitted curve at half-maximal effect. For orientation: qHTS replaces the single test concentration by a dilution series.
The nature of test [2]: qHTS assay for identifying genotoxic compounds that show differential cytotoxicity against isogenic chicken DT40 cell lines with known DNA damage response pathways - wild type cell line (AID 743012). Also: nearly all actives have a fitted effect of over 60% in size. Also: potency is read from the fitted curve at half-maximal effect. In short, it runs like this:
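CellTiter-Glo luminescence readout of viability in wild type DT40 cells after 40 h compound exposure at 37 C/5% CO2; 300 cells/well; reagent incubated 30 min at room temperature before reading.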

Test [3] in a line: qHTS assay for identifying genotoxic compounds that show differential cytotoxicity against isogenic chicken DT40 cell lines with known DNA damage response pathways - Rev3 mutant cell line (AID 743014). Also: nearly all actives have a fitted effect of over 55% in size. Also: potency is read from the fitted curve at half-maximal effect.
Test [4] is described as follows: qHTS assay for identifying genotoxic compounds that show differential cytotoxicity against isogenic chicken DT40 cell lines with known DNA damage response pathways - Rad54/Ku70 mutant cell line (AID 743015). Also: nearly all actives have a fitted effect of over 60% in size. Also: potency is read from the fitted curve at half-maximal effect.
Test [5] in a line: qHTS assay to identify small molecule antagonists of the thyroid receptor (TR) signaling pathway - cell viability counter screen (AID 743064). Also: nearly all actives have a fitted effect of over 50% in size. Also: potency is read from the fitted curve at half-maximal effect. The procedure, abridged: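 Viability of T3-stimulated (1 nM final) GH3.TRE-Luc cells is measured by CellTiter-Fluor fluorescence after 23.5 h compound exposure at 37 °C plus 30 min reagent incubation.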
Test [6] in a line: qHTS assay to identify small molecule antagonists of the thyroid receptor (TR) signaling pathway (AID 743065). Also: nearly all actives have a fitted effect of over 55% in size. Also: potency is read from the fitted curve at half-maximal effect. In short, it runs like this: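 GH3.TRE-Luc rat pituitary cells (two TREs driving luciferase) were dosed with compound, then stimulated with 1 nM T3 (final) for 23.5 h at 37 C. ONE-Glo luminescence was the read-out, with CellTiter-Fluor fluorescence as the cytotoxicity counter-screen.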

Test [7] concerns thyroid hormone receptor (rat, GH3 cells). Briefly: qHTS assay to identify small molecule agonists of the thyroid receptor (TR) signaling pathway (AID 743066; calls by dose curve).
In test [8] the target is Estrogen receptor (Homo sapiens) (UniProt P03372). The test is described as follows: qHTS assay to identify small molecule antagonists of the estrogen receptor alpha (ER-alpha) signaling pathway (AID 743069; active = well fitted curve in the direction sought with a large enough effect in the signal ratio in the repeat runs, not every such curve was filed as active; the % refers to the signal ratio). In short, it runs like this:
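Beta-lactamase FRET fluorescence is read after 2 hr at room temperature with LiveBLAzer B/G substrate. Before that, ER-alpha-bla HEK293 cells sit 4 hr after plating, then receive compound plus 17beta-estradiol and incubate 18 hr at 37C.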

Test [9] in a line: qHTS assay to identify small molecule antagonists of the estrogen receptor alpha (ER-alpha) signaling pathway - cell viability counter screen (AID 743074; calls by dose curve;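 also: HEK293 cells carrying ER-alpha-UAS-bla reporter stimulated with 17beta-estradiol; nearly all actives have a fitted effect of over 45% in size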; also: potency is read from the fitted curve at half-maximal effect).
Test [10] deals with Estrogen receptor (Homo sapiens) (UniProt P03372). The test is described as follows: qHTS assay to identify small molecule agonists of the estrogen receptor alpha (ER-alpha) signaling pathway (AID 743075; calls by dose curve;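 also: HEK293 GripTite cells with ER-alpha and UAS-driven beta-lactamase reporter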). The note with it: HEK293 ER-alpha-UAS-bla, beta-lactamase FRET ratio, 18 h; activation: at 70.1 µM (top of the series).
Test [11] shares this target. The test is described as follows: qHTS assay to identify small molecule agonists of the estrogen receptor alpha (ER-alpha) signaling pathway using the BG1 cell line (AID 743079). Also: nearly all actives have a fitted effect of over 20% in size. The note with it: BG1Luc4E2 cells, ERE-luciferase agonist, 22 h.
Test [12] in a line: qHTS assay to identify small molecule antagonists of the estrogen receptor alpha (ER-alpha) signaling pathway using the BG1 cell line (AID 743080; calls by dose curve;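 also: BG1 cells stimulated with 17beta-estradiol alongside compound; nearly all actives have a fitted effect of over 25% in size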). The procedure, abridged: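 Seeding, 24 h rest, compound transfer from DMSO, 17beta-estradiol addition, 21.5 h incubation, CellTiter-Fluor (30 min, 37 C), then ONE-Glo (30 min, room temperature): this sequence was run on BG1-Luc-4E2 reporter cells.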

Test [13] can be described thus: qHTS assay to identify small molecule antagonists of the estrogen receptor alpha (ER-alpha) signaling pathway using the BG1 cell line - cell viability counter screen (AID 743081).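 Also: compound given together with 17beta-estradiol as the ER stimulus; nearly all actives have a fitted effect of over 45% in size.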 Also: potency is read from the fitted curve at half-maximal effect.
The target of test [14] is Aromatase (Homo sapiens) (UniProt P11511). The test is described as follows: qHTS assay to identify aromatase inhibitors (AID 743083). Also: nearly all actives have a fitted effect of over 55% in size. Also: potency is read from the fitted curve at half-maximal effect.
Test [15] addresses Androgen receptor (Homo sapiens) (UniProt P10275). The test is described as follows: qHTS assay to identify small molecule antagonists of the androgen receptor (AR) signaling pathway (AID 743035; active = well fitted inhibition curve with a large enough effect in the signal ratio in the repeat runs, not every such curve was filed as active; the % refers to the signal ratio; also: potency is read from the fitted curve at half-maximal effect). In short, it runs like this:
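AR-bla HEK293 reporter cells; 4 h settle at 37C/5% CO2; compound + R1881 agonist, 16 h at 37C; LiveBLAzer B/G FRET substrate 2 h RT; fluorescence intensity read. qHTS format.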

Test [16] shares this target. The test is described as follows: qHTS assay to identify small molecule agonists of the androgen receptor (AR) signaling pathway (AID 743036; active = well fitted activation curve with a large enough effect in the signal ratio in the repeat runs, with a control signal flat, not every such curve was filed as active; the % refers to the signal ratio). In short, it runs like this:
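Screening used 2,000 AR-bla HEK293 cells per well, treated 16 h at 37C with test compounds in DMSO alongside positive and DMSO-only controls; beta-lactamase activity was then read by LiveBLAzer B/G FRET fluorescence after 2 h at room temperature.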

Test [17] shares this target. Briefly: qHTS assay to identify small molecule agonists of the androgen receptor (AR) signaling pathway using the MDA cell line (AID 743040; also: nearly all actives have a fitted effect of over 20% in size). The procedure, abridged:
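Luciferase read-out, ONE-Glo, 30 min RT. Cells: MDA-kb2 AR-luc, MMTV promoter with AR and GR response elements. Compound exposure 16 h, 37C, 0% CO2, after 5 h pre-incubation. qHTS agonist mode.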

Test [18] can be described thus: qHTS assay to identify small molecule antagonists of the androgen receptor (AR) signaling pathway using the MDA cell line - cell viability counter screen (AID 743041; also: nearly all actives have a fitted effect of over 45% in size; also: potency is read from the fitted curve at half-maximal effect). The procedure, abridged:
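Cytotoxicity counter screen: MDA-kb2 AR-luc cells, compound + R1881, 16 h, 37C, 0% CO2; CellTiter-Fluor added at 15.5 h, fluorescence read after 30 min.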

Test [19] addresses Androgen receptor (Homo sapiens) (UniProt P10275). The test is described as follows: qHTS assay to identify small molecule antagonists of the androgen receptor (AR) signaling pathway using the MDA cell line (AID 743042; also: nearly all actives have a fitted effect of over 55% in size; also: potency is read from the fitted curve at half-maximal effect). The procedure, abridged: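 MDA-kb2 breast carcinoma cells carrying MMTV-luciferase (AR/GR responsive) were co-treated with compounds and the agonist R1881 for 16 h at 37C. Inhibition read as ONE-Glo luminescence; CellTiter-Fluor fluorescence measured in parallel for cytotoxicity.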

Test [20] can be described thus: qHTS assay to identify small molecule antagonists of the androgen receptor (AR) signaling pathway - cell viability counter screen (AID 743033; also: nearly all actives have a fitted effect of over 45% in size; also: potency is read from the fitted curve at half-maximal effect).

“And” between values parts separate entries of the source, which are not always exact repeats. Equal values may be shown once. Results filed as inconclusive are left out. A structure can be active in one record and inactive in another. The source made the active and inactive calls. Unless noted, calls follow the shape of the dose curve; as a rule, active = well fitted curve in the direction sought with a large enough effect in the repeat runs; inconclusive = weak or mixed curves; inactive = no such curve, though single readings can be large; an effect the other way counts as inactive or inconclusive.
% is scaled to controls: 0 for no effect and ±100 for the full control effect.

Sequence of Aromatase (Homo sapiens) (P11511 whole entry, looked up): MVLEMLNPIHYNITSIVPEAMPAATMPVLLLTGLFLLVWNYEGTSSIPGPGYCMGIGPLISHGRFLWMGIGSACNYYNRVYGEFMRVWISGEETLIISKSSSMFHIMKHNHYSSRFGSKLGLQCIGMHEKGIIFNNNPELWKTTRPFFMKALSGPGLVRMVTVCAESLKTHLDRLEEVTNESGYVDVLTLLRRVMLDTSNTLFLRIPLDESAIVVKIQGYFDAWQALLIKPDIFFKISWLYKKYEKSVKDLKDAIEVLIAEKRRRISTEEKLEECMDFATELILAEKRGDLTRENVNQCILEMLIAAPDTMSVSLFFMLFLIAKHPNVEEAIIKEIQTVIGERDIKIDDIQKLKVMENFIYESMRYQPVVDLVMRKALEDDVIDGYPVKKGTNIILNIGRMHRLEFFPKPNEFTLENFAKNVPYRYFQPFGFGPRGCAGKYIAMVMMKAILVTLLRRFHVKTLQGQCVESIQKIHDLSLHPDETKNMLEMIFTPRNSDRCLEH
Sequence of Estrogen receptor (Homo sapiens) (P03372 whole entry, looked up): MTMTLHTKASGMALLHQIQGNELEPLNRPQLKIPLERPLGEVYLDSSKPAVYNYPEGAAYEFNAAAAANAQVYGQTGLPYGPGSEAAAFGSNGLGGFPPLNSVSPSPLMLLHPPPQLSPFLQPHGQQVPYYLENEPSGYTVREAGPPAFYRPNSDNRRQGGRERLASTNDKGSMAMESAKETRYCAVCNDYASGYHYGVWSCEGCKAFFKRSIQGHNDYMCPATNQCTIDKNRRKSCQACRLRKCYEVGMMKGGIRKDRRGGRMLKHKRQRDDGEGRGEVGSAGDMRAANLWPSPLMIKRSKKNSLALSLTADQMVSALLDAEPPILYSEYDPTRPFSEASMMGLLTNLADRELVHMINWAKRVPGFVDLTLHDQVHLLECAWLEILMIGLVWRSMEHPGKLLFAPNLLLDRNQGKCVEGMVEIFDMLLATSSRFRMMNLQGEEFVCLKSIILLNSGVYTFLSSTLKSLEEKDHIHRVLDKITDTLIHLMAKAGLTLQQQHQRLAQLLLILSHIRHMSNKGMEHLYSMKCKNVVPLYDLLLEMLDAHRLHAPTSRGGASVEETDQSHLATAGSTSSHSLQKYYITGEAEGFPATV
Sequence of Androgen receptor (Homo sapiens) (P10275 whole entry, looked up): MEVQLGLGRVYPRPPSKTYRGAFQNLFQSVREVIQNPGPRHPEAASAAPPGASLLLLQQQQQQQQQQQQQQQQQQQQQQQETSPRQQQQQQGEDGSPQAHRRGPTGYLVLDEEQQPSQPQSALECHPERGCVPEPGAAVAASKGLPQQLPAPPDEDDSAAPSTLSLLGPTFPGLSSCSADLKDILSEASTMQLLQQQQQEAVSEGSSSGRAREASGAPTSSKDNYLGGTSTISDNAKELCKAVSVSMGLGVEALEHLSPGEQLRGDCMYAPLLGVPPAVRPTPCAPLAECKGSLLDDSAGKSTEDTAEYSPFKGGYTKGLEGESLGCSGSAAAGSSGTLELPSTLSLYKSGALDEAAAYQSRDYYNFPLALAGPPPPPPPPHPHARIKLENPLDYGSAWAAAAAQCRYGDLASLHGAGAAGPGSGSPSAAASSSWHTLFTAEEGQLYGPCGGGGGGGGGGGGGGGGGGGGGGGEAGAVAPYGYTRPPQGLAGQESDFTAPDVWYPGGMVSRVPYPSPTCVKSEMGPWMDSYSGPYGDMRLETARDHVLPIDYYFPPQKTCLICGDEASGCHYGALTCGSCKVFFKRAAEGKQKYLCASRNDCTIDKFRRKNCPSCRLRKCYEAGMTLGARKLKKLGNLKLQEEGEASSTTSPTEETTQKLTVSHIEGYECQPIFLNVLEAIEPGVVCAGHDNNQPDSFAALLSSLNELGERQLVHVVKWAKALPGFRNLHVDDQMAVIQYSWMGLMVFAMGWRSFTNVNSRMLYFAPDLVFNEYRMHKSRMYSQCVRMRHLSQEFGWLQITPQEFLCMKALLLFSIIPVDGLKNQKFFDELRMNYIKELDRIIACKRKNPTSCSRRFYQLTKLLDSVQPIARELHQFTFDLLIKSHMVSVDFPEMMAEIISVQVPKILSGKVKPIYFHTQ

Take `CCN(CCC#N)c1ccc(N=Nc2c(Cl)cc([N+](=O)[O-])cc2Cl)cc1`: the Potency result in test [1], in test [7], in [8], in test [9], in test [10] and in test [12] was “inactive” in each case. For the same molecule, the Potency entry in test [14] is “inactive”. The Potency in test [2] was 13.7 µM (active); in [3], 10.9 µM (active); in [4] it was 17.2 µM (active); in test [5], 24.3 µM (active); in test [6], 24.3 µM (active); in [13], 27.3 µM (active). The activation in test [11] (at 70.3 µM (top of the series)) is -0.554% (inactive).
As to `NNC(=O)c1cccc(C(=O)NN)c1`, the Potency result in [1], in [2], in [3], in test [15], in [16] and in test [17] was “inactive” throughout. The Potency result in test [18], in test [19], in [5], in [6], in test [7] and in [8] was “inactive” throughout. In addition, the Potency result in [9], in test [10], in test [13] and in test [14] was “inactive” in each case. Besides, the activation in test [11] (at 70.3 µM (top of the series)) was 4.33% (inactive).
Regarding `CC(C)(C)CC(C)(C)c1ccc(OCCOCC[N+](C)(C)Cc2ccccc2)cc1`, the Potency in test [1] is 19.5 µM (active); in test [2], 668 nM (active) and 1.53 µM (active); in [4], 1.06 µM (active) and 1.93 µM (active); in test [20], 21.3 µM (active) and 7.75 µM (active); in test [18], 24.8 µM (active) and 38.5 µM (active); in test [5] it was 16.8 µM (active) and 13.7 µM (active). For the same molecule, the Potency was 16.8 µM (active) and 13.7 µM (active) in [6]; 19 µM (active) and 19.5 µM (active) in [9]; “inactive and 61.1 µM (active)” in test [13]; 23.7 µM (active) and 12.2 µM (active) in test [14]. Also, the Potency entry in test [10] is “inactive”.
With `CC(C)(C)C(=O)OCOC(=O)[C@@H]1N2C(=O)[C@@H](NC(=O)[C@H](N)c3ccccc3)[C@H]2SC1(C)C`, the Potency result in test [1], in [2], in test [3], in test [18], in test [5] and in [6] was “inactive” in each case. In addition, the Potency entry in [7], in test [8], in [9], in [10], in test [12] and in [13] was “inactive” in each case. The Potency result in test [14] was “inactive”. In addition, the activation in test [11] (at 32.5 µM (top of the series)) was 0.598% (inactive).
For the molecule `NNc1nc(-c2ccc([N+](=O)[O-])cc2)cs1`, the Potency in test [1] is 43.6 µM (active); in test [2], 6.11 µM (active); in test [4] it was 4.33 µM (active); in test [20] it was 30.9 µM (active); in test [15], 24.5 µM (active); in test [18] it was 61.1 µM (active). Besides, the Potency in test [19] is 48.6 µM (active); in test [5], 68.6 µM (active); in test [6] it was 30.6 µM (active); in [9], 15.5 µM (active); in test [13], 54.5 µM (active); in test [14], 43.3 µM (active). Further, the Potency entry in [17], in test [7] and in [10] was “inactive” each time.
For `CCCCCCCCNC(C)C(O)c1ccc(SC(C)C)cc1` (stereo not drawn), the Potency is 10.7 µM (active) in [1]; 1.88 µM (active) in test [2]; 1.68 µM (active) in [3]; 21.3 µM (active) in test [20]; 5.31 µM (active) in test [5]; 5.96 µM (active) in test [6]. In addition, the Potency is 9.52 µM (active) in [9] and 29.8 µM (active) in test [14]. For the same molecule, the Potency result in [17] and in test [19] was “inactive” each time.
For the molecule `c1ccc(CSCc2ccccc2)cc1`, the Potency result in test [1], in [2], in test [4], in [20], in [18] and in test [5] was “inactive” in each case. Further, the Potency entry in test [6], in test [7], in test [9], in [13] and in test [14] was “inactive” in each case.
For the molecule `CC(C)C(C)(C)C(C)(C)C(C)(C)S`, the Potency result in test [1], in [2], in test [17], in test [18], in test [19] and in test [7] was “inactive” throughout. The Potency result in [8], in test [10], in test [12] and in test [13] was “inactive” throughout. The activation in [11] (at 70.3 µM (top of the series)) is 4.61% (inactive).
As for `Clc1ccc2n[nH]nc2c1`, the Potency entry in test [1], in test [2], in test [20], in test [18], in test [5] and in [6] was “inactive” in each case. In addition, the Potency result in test [7], in test [9], in [13] and in test [14] was “inactive” in each case.

These data come from PubChem BioAssay (Tox21).
